# Records with an inconclusive call do not appear. Entries that show only a call come without a potency. The source made the active and inactive calls. The call rests on the fitted dose curve; in most records, active means well fitted activation curve with a large enough effect in the repeat runs; inconclusive means weak or mixed curves; inactive means flat fitted curve, though single readings scatter.
# Biological target: Nuclear receptor subfamily 1 group I member 2 (Homo sapiens) (UniProt O75469)
# Assay: Human pregnane X receptor (PXR) activation by small molecules, qHTS assay (AID 1346985); further: nearly all actives have a fitted effect of over 40% in size
# Conditions: DPX-2 HepG2 CYP3A4-luciferase, 24 h; series mostly up to 38.3 µM
# Outline: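 DPX-2 cells (HepG2 co-transfected with a PXR response element and a CYP3A4-promoter luciferase construct) were seeded at 2,000 per well, rested 5 hr at 37C, then exposed to DMSO-dissolved compounds for 24 hr. Activation was read as luciferase luminescence.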
# Potency means the concentration at half of the fitted maximal effect.
row,SMILES,Potency
1,CC(=O)O[C@H]1C[C@@]2(C)[C@@H](C[C@@H](O)[C@H]3[C@@]4(C)CC[C@@H](O)[C@@H](C)[C@@H]4CC[C@@]32C)/C1=C(\CCC=C(C)C)C(=O)O,inactive
2,CCSc1ccc2c(c1)N(CCCN1CCN(C)CC1)c1ccccc1S2,inactive
3,COc1cc([C@@H]2c3cc4c(cc3C(O[C@@H]3O[C@@H]5COC(c6cccs6)O[C@H]5[C@H](O)[C@H]3O)C3COC(=O)[C@@H]32)OCO4)cc(OC)c1O (stereo partly drawn),10 µM (active)
